Each structure is given as a SMILES string. Compounds without any hit were thinned out: in the full panel of roughly 83,000, 20% have a hit.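 48-hour exposure, single concentration, 96-well plates; percent growth endpoint where 0 means no net growth. Active: below 10.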 Unmarked numbers belong to inactive results. Activity calls are given as the source filed them.

In PubChem BioAssay (NCI) one finds growth data, which are given here for eight molecules.

Test systems include NCI-H23 lung; NCI-H226 lung; NCI-H322M lung; HOP-62 NSCLC; NCI-H460 lung; HOP-92 NSCLC; NCI-H522 lung; A549/ATCC NSCLC; 786-0 renal; COLO 205 colon; DU-145 prostate; K-562 leukemia; MALME-3M melanoma; MDA-MB-231 breast; RXF 393 renal; SF-268 CNS; SF-295 CNS; SF-539 CNS; UACC-257 melanoma; M14 melanoma.
Holding throughout (assay): NCI-60 one-dose screen, 48 h (100 = growth as untreated, 0 = no growth, -100 = all killed)
Holding throughout (conditions): 10 µM unless noted

With `COc1ccc(NC(=O)c2ccc(NC3=C(c4ccc(Cl)cc4)C(=O)NC3=O)cc2)cc1`, the growth was 85.3% with NCI-H23 lung; 84.4% in the test with NCI-H226 lung; 85.2% in the test on NCI-H322M lung; 80.8% with HOP-62 NSCLC; 90.6% with NCI-H460 lung; 102% in the test on HOP-92 NSCLC. Further, the growth was 45.2% in the test on NCI-H522 lung; 71.2% with A549/ATCC NSCLC; 89.1% in the test with 786-0 renal; 86.3% in the test with COLO 205 colon; 91.4% in the test with DU-145 prostate; 79% with K-562 leukemia. The growth in the test with MALME-3M melanoma was 86.9%; with MDA-MB-231 breast, 84.8%; in the test with RXF 393 renal, 84.4%; in the test with SF-268 CNS, 83.8%; in the test with SF-295 CNS, 86.8%; in the test on SF-539 CNS, 92.4%. Further, the growth with UACC-257 melanoma is 85.9%.
In the case of `N=C(N)c1ccc(-c2ccc(-c3ccccc3)s2)nc1`, the growth with NCI-H23 lung is 94.1%; in the test with NCI-H226 lung it was 92.8%; with NCI-H322M lung it was 80.4%; in the test with HOP-62 NSCLC, 88.8%; with NCI-H460 lung, 23.1%; in the test on HOP-92 NSCLC, 70.2%. Moreover, the growth in the test with NCI-H522 lung was 83.9%; in the test with A549/ATCC NSCLC, 83.8%; in the test with 786-0 renal, 91.3%; with COLO 205 colon it was -6.33% (active); in the test with DU-145 prostate, 92.1%; in the test with K-562 leukemia it was 14.5%. Further, the growth was 101% with MALME-3M melanoma; 86.1% in the test on MDA-MB-231 breast; 87.2% in the test with RXF 393 renal; 93.8% in the test with SF-268 CNS; 88% in the test on SF-295 CNS; 88.2% in the test with SF-539 CNS. Besides, the growth in the test with UACC-257 melanoma is 96%.
Turning to `C=C(C)[C@@H]1CC[C@]2(C(=O)NC(C)=O)CC[C@]3(C)[C@H](CC[C@@H]4[C@@]5(C)CCCNC(C)(C)[C@@H]5CC[C@]43C)[C@@H]12`, the growth in the test with NCI-H23 lung was 59.7%; with NCI-H226 lung, 83.6%; in the test with NCI-H322M lung, 63.3%; in the test with HOP-62 NSCLC, 56.4%; with NCI-H460 lung it was -84.2% (active); in the test with HOP-92 NSCLC, 56.4%. In addition, the growth with NCI-H522 lung was -46.7% (active); in the test with A549/ATCC NSCLC, 26.8%; in the test with 786-0 renal, 59.4%; with COLO 205 colon, -59% (active); in the test on DU-145 prostate, 24.8%; in the test on K-562 leukemia it was 3% (active). The growth was -83.3% (active) in the test on MALME-3M melanoma; 23.7% with MDA-MB-231 breast; 25.2% in the test on RXF 393 renal; 60.5% in the test with SF-268 CNS; 77.6% with SF-295 CNS; -79.6% (active) in the test on SF-539 CNS. The growth with UACC-257 melanoma was -64.5% (active).
With `COc1cc(C2=Nc3c(N)nc(N)nc3NC(c3cccc(Nc4ccnc5cc(C(F)(F)F)ccc45)c3)C2)cc(OC)c1OC` (stereo not drawn), the growth in the test with NCI-H23 lung was 79.5%; in the test on NCI-H226 lung, 89.5%; in the test with NCI-H322M lung it was 86.9%; in the test on HOP-62 NSCLC it was 86.3%; with NCI-H460 lung it was 72.5%; with HOP-92 NSCLC, 47.9%. The growth was 97.1% in the test on NCI-H522 lung; 73.6% in the test with A549/ATCC NSCLC; 61% in the test with 786-0 renal; 70.5% in the test on COLO 205 colon; 89.6% in the test on DU-145 prostate; 21.5% in the test with K-562 leukemia. For the same molecule, the growth is 90.6% in the test with MALME-3M melanoma; 57.8% with MDA-MB-231 breast; 45.1% in the test with RXF 393 renal; 63.3% in the test on SF-268 CNS; 82.5% in the test on SF-295 CNS; 79.3% with SF-539 CNS. Moreover, the growth in the test on UACC-257 melanoma was 77.7%.
On to `O=C(CSc1nc(-c2ccccc2)cn1-c1ccc(Cl)cc1)c1ccc([N+](=O)[O-])cc1`, for which the growth in the test on NCI-H23 lung is 78.5%; in the test on NCI-H226 lung, 84.7%; with NCI-H322M lung, 89%; in the test with HOP-62 NSCLC, 96.2%; in the test with NCI-H460 lung, 79.5%; with HOP-92 NSCLC, 87.5%. In addition, the growth in the test on NCI-H522 lung is 70.5%; in the test on A549/ATCC NSCLC, 86.8%; in the test on 786-0 renal, 90.3%; in the test on COLO 205 colon it was 96.1%; with DU-145 prostate, 93.2%; with K-562 leukemia it was 76.7%. Moreover, the growth in the test with MALME-3M melanoma is 103%; in the test on MDA-MB-231 breast it was 81.8%; with RXF 393 renal it was 71.2%; in the test with SF-268 CNS, -86.7% (active); with SF-295 CNS, 95.4%; in the test with SF-539 CNS, 92.4%. The growth in the test with UACC-257 melanoma is 97.9%.
For the molecule `Cc1c(C(=O)C(SC(=S)N2CCOCC2)SC(=S)N2CCOCC2)nnn1-c1ccc([N+](=O)[O-])cc1`, the growth is 108% in the test with NCI-H23 lung; 89.4% in the test with NCI-H226 lung; 98.7% in the test on NCI-H322M lung; 94.5% in the test with HOP-62 NSCLC; 98.8% in the test with NCI-H460 lung; 92.9% in the test on HOP-92 NSCLC. Also, the growth in the test on NCI-H522 lung is 80.3%; with A549/ATCC NSCLC, 96.5%; in the test on 786-0 renal, 98.6%; in the test on COLO 205 colon, 86.5%; in the test on DU-145 prostate it was 109%; in the test with K-562 leukemia, 74.7%. Also, the growth is 93.7% with MALME-3M melanoma; 101% with MDA-MB-231 breast; 105% with RXF 393 renal; 104% in the test on SF-268 CNS; 96.5% in the test on SF-295 CNS; 101% in the test with SF-539 CNS. Moreover, the growth with UACC-257 melanoma is 93.2%; in the test with M14 melanoma it was 89.8%.
In the case of `COc1ccc(/C(C)=C(\c2ccc(Cl)cc2)c2ccc(OCCCN(C)C)cc2)cc1`, the growth in the test with NCI-H23 lung was 82.3%; in the test on NCI-H226 lung, 103%; with NCI-H322M lung it was 82.2%; in the test with HOP-62 NSCLC it was 101%; in the test with NCI-H460 lung, 40.2%; in the test on HOP-92 NSCLC it was 62.5%. Moreover, the growth with NCI-H522 lung is 76.7%; with A549/ATCC NSCLC, 47.2%; in the test on 786-0 renal, 75.3%; in the test with COLO 205 colon, 15%; in the test with DU-145 prostate, 90.4%; in the test with K-562 leukemia, 1.91% (active). Further, the growth in the test on MALME-3M melanoma was 64.5%; with MDA-MB-231 breast, 78.9%; in the test with RXF 393 renal it was 70.1%; with SF-268 CNS it was 77.4%; in the test on SF-295 CNS it was 85.7%; in the test on SF-539 CNS it was 82.5%. For the same molecule, the growth in the test with UACC-257 melanoma is 89.1%.
Regarding `O=C(/C=C/c1ccco1)c1ccc(Nc2ccnc3cc(Cl)ccc23)cc1`, the growth in the test with NCI-H23 lung was 82.1%; with NCI-H226 lung, 111%; with NCI-H322M lung, 39.3%; in the test with HOP-62 NSCLC, 104%; with NCI-H460 lung, 36%; in the test with HOP-92 NSCLC, 41.5%. Besides, the growth was 81.9% with NCI-H522 lung; 62% in the test on A549/ATCC NSCLC; 76.6% in the test with 786-0 renal; 90.4% in the test on COLO 205 colon; 90.8% in the test with DU-145 prostate; 51.2% with K-562 leukemia. Further, the growth with MALME-3M melanoma is 110%; with MDA-MB-231 breast, 70.2%; in the test on RXF 393 renal it was -28.3% (active); with SF-268 CNS, 105%; in the test with SF-295 CNS, 72.5%; in the test on SF-539 CNS, 92.1%. Also, the growth with UACC-257 melanoma is 97.8%.
